Inconclusive results are not listed. The source made the active and inactive calls. Calls come from the whole dose curve; as a rule, active = well fitted curve in the direction sought with a large enough effect; inconclusive = small, poorly fitted or top-dose-only effect, or another doubt; inactive = no such curve, though single readings can be large; an effect the other way counts as inactive or inconclusive.
What was measured:
HEK293 = assay: Cytotoxic Profiling of Annotated Libraries Using Quantitative High-Throughput Screening (AID 1296008); details: Five cell lines viability, CellTiter-Glo ATP luminescence, 48-72 h; max response: active compounds read low; note: nearly all actives have a fitted effect of over 60% in size
How it was run: (§1)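 Compounds were pin-transferred onto cells and incubated 48 or 72 hr at 37 degree Celsius, 95% humidity. CellTiter-Glo was added, plates sat 10 min at room temperature, then ATP-coupled luminescence was imaged as the viability read-out.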

HaCat = assay: as above; details: Five cell lines viability, CellTiter-Glo ATP luminescence, 48-72 h; max response: active compounds read low
How it was run: as §1

KB-3-1 = assay: as above; details: Five cell lines viability, CellTiter-Glo ATP luminescence, 48-72 h; max response: active compounds read low
How it was run: as §1

NIH3T3 = assay: as above; details: Five cell lines viability, CellTiter-Glo ATP luminescence, 48-72 h; max response: active compounds read low
How it was run: as §1

C33A = assay: Primary qHTS to identify gynecologic anti-cancer compounds using libraries of approved drugs and bioactive compounds (AID 1345084); details: Gynecologic cancer cell panel viability, ATPlite luminescence, 48 h; series mostly up to 57.5 µM; note: nearly all actives have a fitted effect of over 55% in size
How it was run: (§2)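 Measured: luminescence after ATPlite addition (15 min, RT). Exposure: 48 h, 37 C, 5% CO2.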

CAOV3 = assay: as above; details: Gynecologic cancer cell panel viability, ATPlite luminescence, 48 h; series mostly up to 57.5 µM
How it was run: as §2

JEG-3 = assay: as above; details: Gynecologic cancer cell panel viability, ATPlite luminescence, 48 h; series mostly up to 57.5 µM
How it was run: as §2

CASKI = assay: as above; details: Gynecologic cancer cell panel viability, ATPlite luminescence, 48 h; series mostly up to 57.5 µM
How it was run: as §2

Es-2 = assay: as above; details: Gynecologic cancer cell panel viability, ATPlite luminescence, 48 h; series mostly up to 57.5 µM
How it was run: as §2

HeLa = assay: as above; details: Gynecologic cancer cell panel viability, ATPlite luminescence, 48 h; series mostly up to 57.5 µM
How it was run: as §2

Hek293T = assay: as above; details: Gynecologic cancer cell panel viability, ATPlite luminescence, 48 h, control line for the selectivity index; series mostly up to 57.5 µM
How it was run: as §2
% is set by controls: 0 for no effect and ±100 for the full control effect; potency is the fitted concentration of half-maximal effect.

Cc1ccc(S(=O)(=O)Cc2nc(-c3ccc(C(=O)NCc4cccnc4)cc3)oc2C)cc1
active: Potency (HEK293) 0.0065 µM | Potency (HaCat) 0.146 µM | Potency (KB-3-1) 0.0082 µM | Potency (NIH3T3) 0.0731 µM
inactive: Potency (C33A) | Potency (CAOV3) | Potency (JEG-3)

NC1CCC(Nc2cc(-c3cccc(NCc4cccc(F)c4)n3)c(Cl)cn2)CC1 (stereo not given)
active: Potency (HEK293) 0.259 µM | Potency (HaCat) 1.03 µM | Potency (KB-3-1) 0.366 µM | Potency (NIH3T3) 1.16 µM | Potency (C33A) 1.26 µM | Potency (CASKI) 0.891 µM | Potency (Es-2) 0.708 µM | Potency (HeLa) 0.355 µM | Potency (Hek293T) 1 µM

O=C(NOCC(O)CO)c1ccc(F)c(F)c1Nc1ccc(I)cc1F (stereo not given)
inactive: max response (HEK293) 2.15% | max response (HaCat) -79.3% | outcome (KB-3-1) | Potency (C33A) | Potency (CAOV3) | Potency (CASKI) | Potency (HeLa) | Potency (Hek293T) | Potency (JEG-3)
active: Potency (NIH3T3) 1.84 µM

COc1ccc(CC2NCCc3c2[nH]c2ccc(C)cc32)cc1OC (stereo not given)
inactive: max response (HaCat) -6.85% | max response (KB-3-1) -15.3% | max response (NIH3T3) -1.6% | Potency (C33A) | Potency (CASKI) | Potency (Es-2) | Potency (HeLa) | Potency (Hek293T) | Potency (JEG-3)
active: Potency (HEK293) 10.3 µM

O=C(/C=C\n1cnc(-c2cc(C(F)(F)F)cc(C(F)(F)F)c2)n1)N1CC(F)(F)C1
inactive: max response (HaCat) -18.4% | Potency (C33A)
active: Potency (HEK293) 1.3 µM | Potency (KB-3-1) 7.31 µM | Potency (NIH3T3) 1.84 µM | Potency (CAOV3) 2.82 µM | Potency (Es-2) 3.16 µM | Potency (HeLa) 17.8 µM | Potency (Hek293T) 1.58 µM

C=C1C(OC(=O)/C(C)=C\C)[C@@]23CCC4[C@@](C)(CCC[C@@]4(C)C(=O)O)C2CC[C@H]1C3OC(C)=O (stereo not given in full)
inactive: max response (HEK293) -4.19% | max response (HaCat) 4.6% | max response (KB-3-1) 5.82% | max response (NIH3T3) 1.34% | Potency (C33A) | Potency (CASKI) | Potency (Es-2) | Potency (HeLa) | Potency (Hek293T) | Potency (JEG-3)

CC(C(O)/C=C/C(C)(C)O)C1CCC2(C)C3C(=O)C=C4C(CCC(O)C4(C)C)C3(C)CCC12C (stereo not given)
inactive: max response (HEK293) -3.03% | max response (HaCat) -4.33% | outcome (KB-3-1) | max response (NIH3T3) 4.41% | Potency (C33A) | Potency (CASKI) | Potency (Es-2) | Potency (HeLa) | Potency (Hek293T) | Potency (JEG-3)

COC(=O)C1=COC(O[C@@H]2O[C@H](CO)[C@@H](O)[C@H](O)[C@H]2O)[C@H]2[C@@H]1[C@H](OC(=O)CCc1ccc(O)cc1)C[C@]2(C)O (stereo not given in full)
inactive: max response (HEK293) 0.992% | max response (HaCat) -1.18% | max response (KB-3-1) -2.46% | max response (NIH3T3) 2.76% | Potency (C33A) | Potency (CASKI) | Potency (Es-2) | Potency (HeLa) | Potency (Hek293T) | Potency (JEG-3)

C[C@@H]1CC[C@]2(C(=O)O)CC[C@]3(C)C(=CCC4[C@@]5(C)CC[C@H](O)C(C)(C)C5C(O)C[C@]43C)[C@@H]2[C@]1(C)O (stereo not given in full)
inactive: max response (HEK293) 4.01% | max response (HaCat) -8.55% | max response (KB-3-1) 7.38% | max response (NIH3T3) -6.6% | Potency (C33A) | Potency (CASKI) | Potency (Es-2) | Potency (HeLa) | Potency (Hek293T) | Potency (JEG-3)

NC(=O)C(CCC(F)(F)F)N(Cc1ccc(-c2ncon2)cc1F)S(=O)(=O)c1ccc(Cl)cc1 (stereo not given)
inactive: max response (HEK293) -83.5% | max response (HaCat) -84.6% | max response (KB-3-1) -38% | max response (NIH3T3) -69% | Potency (C33A) | Potency (CASKI) | Potency (Es-2) | Potency (HeLa) | Potency (Hek293T) | Potency (JEG-3)

C/C1=C\CCC(C)CCO[C@@H]2O[C@H](CO[C@@H]3OC[C@H](O)[C@H](O)[C@H]3OC1=O)[C@@H](O)[C@H](O)[C@H]2O (stereo not given in full)
inactive: max response (HEK293) 2.77% | max response (HaCat) -12.1% | outcome (KB-3-1) | max response (NIH3T3) -2.67% | Potency (C33A) | Potency (CASKI) | Potency (Es-2) | Potency (HeLa) | Potency (Hek293T) | Potency (JEG-3)

CC1C(=O)OCC2=CCN3CCC(OC(=O)C(C)(O)C1(C)O)C23 (stereo not given)
inactive: max response (HEK293) -9.35% | max response (HaCat) -22.6% | outcome (KB-3-1) | max response (NIH3T3) -32% | Potency (C33A) | Potency (CASKI) | Potency (Es-2) | Potency (HeLa) | Potency (Hek293T) | Potency (JEG-3)

O=C(C(c1ccccc1)c1ccccc1)N1CCN(CC(O)COc2cccc3ncccc23)CC1 (stereo not given)
active: Potency (HEK293) 6.51 µM
inactive: max response (HaCat) -24.2% | max response (KB-3-1) -28.1% | max response (NIH3T3) -26.9% | Potency (C33A) | Potency (CASKI) | Potency (Es-2) | Potency (HeLa) | Potency (Hek293T) | Potency (JEG-3)

COC(=O)C[C@H]1[C@]2(C)C3=C(C)[C@H](c4ccoc4)C[C@H]3O[C@@H]2[C@H](OC(C)=O)C2[C@](C)(C(=O)OC)C=CC(=O)[C@@]21C (stereo not given in full)
inactive: max response (HEK293) -6.04% | max response (HaCat) -0.0032% | max response (KB-3-1) 1.1% | max response (NIH3T3) 4.56% | Potency (C33A) | Potency (CASKI) | Potency (Es-2) | Potency (HeLa) | Potency (Hek293T) | Potency (JEG-3)

O=C(Nc1ccc(S(=O)(=O)Nc2ccccc2Cl)c(Cl)c1)c1ccccn1
inactive: max response (HEK293) -10.8% | max response (HaCat) -15.8% | max response (KB-3-1) -5.44% | max response (NIH3T3) -3.89% | Potency (C33A) | Potency (CASKI) | Potency (Es-2) | Potency (HeLa) | Potency (Hek293T) | Potency (JEG-3)

COc1cc(/C=C/CO)cc(OC)c1O[C@@H]1O[C@H](CO[C@@H]2O[C@H](CO)[C@@H](O)[C@H](O)[C@H]2O)[C@@H](O)[C@H](O)[C@H]1O
inactive: max response (HEK293) 1.54% | max response (HaCat) 4.69% | max response (KB-3-1) 9.56% | max response (NIH3T3) -3.2% | Potency (C33A) | Potency (CASKI) | Potency (Es-2) | Potency (HeLa) | Potency (Hek293T) | Potency (JEG-3)

Source: PubChem BioAssay (NCATS)
